SW480 rerep: DNA re-replication induction in SW480 cells. Potency, µM (series often up to 46.1 µM), for inactives: top-dose re-replication activation, hits mostly activators. SW480 DNA re-replication, Hoechst DNA content imaging, 48 h. hit rate 1.8% among 340,000. AID 624297; also: % of control where 0% means no effect; nearly all actives have a fitted effect of over 55% in size
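Readout is total intensity of Hoechst-stained nuclei, excited at 405 nm and collected at 500-530 nm. Compound treatment lasted 48 hr at 37 C in 5% CO2 before staining.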
MCF10A rerep: induces DNA re-replication in MCF 10a normal breast cells | MCF 10A DNA re-replication, Hoechst nuclear intensity, 48 h | Potency, µM (titrated, usually from 46.1 µM), inactives show at the highest dose activity, positive = re-replication, actives largely listed as activators | AID 624296 | hit rate 2.9% among 350,000; also: % of control where 0% means no effect; nearly all actives have a fitted effect of over 50% in size
HT1080-NT tox: kills 2HG-producing HT-1080-NT fibrosarcoma cells. HT-1080-NT fibrosarcoma viability, CellTiter-Glo ATP luminescence, 48 h. Potency, µM (highest dose often 46.1 µM), for the others: at the highest dose activity, negative = less viability, usual class: cytotoxic. hit rate 1.6% among 360,000;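 also: NT is the 2HG producing partner of a matched IDH1 knockdown line; 0% = DMSO-treated cells and -100% = media-only wells without cells; nearly all actives have a fitted effect of over 55% in size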
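Read-out is CellTiter-Glo luminescence after 10 minutes at room temperature, following 48 hours' compound treatment of HT-1080-NT cells (750 cells/well, RPMI, 5% FBS, 37 degrees C).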
KB-3-1 cytotox: kills parental KB-3-1 adenocarcinoma cells; KB-3-1 viability, CellTiter-Glo ATP luminescence, 72 h; Potency, µM (series often up to 46.1 µM), actives largely listed as cytotoxic; hit rate 1.4% among 400,000; also: % is scaled to controls: 0 for no effect and ±100 for the full control effect; nearly all actives have a fitted effect of over 60% in size
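Multi-concentration cytotoxicity screen in KB-3-1 cells grown in DMEM lacking phenol red with 10% FBS. After 72 h at 37 °C with compound, ATP-dependent luminescence was recorded.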
KB-V1 MDR tox: KB-V1 MDR subline cytotoxicity | AID 1347076 | KB-V1 MDR cells viability, CellTiter-Glo, 72 h | hit rate 3.4% among 400,000 | Potency, µM (highest dose often 46.1 µM), hits mostly cytotoxic; also: % is scaled to controls: 0 for no effect and ±100 for the full control effect; nearly all actives have a fitted effect of over 60% in size
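KB-V1 MDR subline cells in DMEM (phenol-red free, 10% FBS) exposed to compounds in qHTS concentration series for 72 h at 37 degrees C. Viability read by CellTiter-Glo luminescence; concentration-effect curves fitted after normalization and correction.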
HT1080 IDH1KD tx: HT-1080 IDH1 knockdown cell toxicity (counter line) | HT-1080 IDH1 knockdown viability, ATP luminescence, 48 h | Potency, µM (titrated, usually from 46.1 µM), without a hit: at the highest dose activity, negative = toxicity, usual class: cytotoxic | hit rate 2% among 360,000 | AID 686971;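 also: 0% = DMSO wells and -100% = cell-free medium wells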
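Knockdown cells (IDH1KD HT-1080) received compounds 2 h after plating at 750 cells/well and were kept 48 h at 37 °C in 5% FBS RPMI. A CellTiter-Glo luminescence read gave % activity for curve fitting.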
An asterisk follows results filed as active; i = inactive; ? = inconclusive; . = no result shown; [ ] = dose if it differs, or a comment. Hits are enriched below; roughly 8% of the tested compounds scored in any of these assays. Calls follow the shape of the dose curve; as a rule, active = well fitted curve in the direction sought with a large enough effect; inconclusive = small, poorly fitted or top-dose-only effect, or another doubt; inactive = no such curve, though single readings can be large; an effect the other way counts as inactive or inconclusive. Potency is read from the fitted curve at half-maximal effect.

SMILES	SW480 rerep	MCF10A rerep	HT1080-NT tox	KB-3-1 cytotox	KB-V1 MDR tox	HT1080 IDH1KD tx
Cc1cn2c(=O)c(S(=O)(=O)NC(C)c3ccccc3)c(C)nc2s1 (configuration not stated)	.	.	.	i	i	.
CCOC(=O)N1CCN(S(=O)(=O)c2ccc(C(=O)Nc3nc4ccc(F)cc4s3)cc2)CC1	7%	16µM*	2%	?	?	3%
C#CCn1c(=NC(=O)c2ccc(S(=O)(=O)N3CCCc4ccccc43)cc2)sc2cc(S(N)(=O)=O)ccc21	1%	1%	-9%	?	i	-15%
O=C1c2ccccc2C(=O)N1CCCCn1c(=O)oc2ccccc21	-4%	12%	20%	i	i	22%
O=C(NCc1ccccc1)C1C(c2ccc3c(c2)OCO3)=Nc2ccccc2N1C(=O)c1ccccc1 (configuration not stated)	.	.	-18%	?	?	-24%
Cc1cc(C(=O)N/N=C/c2cc(Br)ccc2OC(=O)c2ccccc2Cl)n[nH]1	7.3µM*	?	?	?	?	21µM*
Cc1ccc2c(C)nc(Nc3nc(CSc4nc5ccccc5[nH]4)cc(=O)[nH]3)nc2c1	15%	-1%	18µM*	i	?	11µM*
c1ccc(CCN=C2CCCc3c2[nH]c2ccccc32)cc1	-7%	0%	3%	13µM*	?	24%
Cc1nc2ccccc2c(=O)n1/N=C/c1cccs1	0%	-8%	15%	i	i	6%
CC(C)(C(=O)O)c1ccc(C(O)CCCN2CCC(C(O)(c3ccccc3)c3ccccc3)CC2)cc1 (configuration not stated)	-55%	-2%	14%	.	.	-5%
Cc1ccccc1S(=O)(=O)N(C)C[C@@H]1OCc2cnnn2CCCC(=O)N([C@H](C)CO)C[C@H]1C	.	.	-13%	i	i	-5%
CC(C)[C@H](CN1CCC[C@H]1CN1C(N)=NC[C@@H]1Cc1ccccc1)N1C[C@@H](Cc2ccccc2)N(CCc2ccc(Cl)c(Cl)c2)C1=N	21%	?	-3%	i	i	1%
C=CCn1c(=S)[nH]c2sc3c(c2c1=O)CCC3	-5%	13%	7.1µM*	i	i	?
CCOC(=O)C1(CCc2ccccc2)CCN(C(=O)c2occc2C)CC1	1.6µM*	-12%	6%	i	?	3%
O=C(Nc1ccc(F)c(Cl)c1)C1Cc2c(-c3ccco3)ccnc2O1 (configuration not stated)	.	.	-18%	?	21µM*	-19%
COc1c(CC=C(C)C)c(O)cc2oc(=O)c3c4ccc(O)cc4oc3c12	?	18µM*	1%	i	?	-1%
COc1cc(/C=C/C(=O)N2CCOCC2)ccc1OCc1ccccc1	-4%	43%	-4%	?	i	-10%
Cc1cc(NC(=O)c2noc3c2CCCC3)nn1Cc1ccc(Cl)cc1	17%	-6%	-15%	?	18µM*	-10%
Cc1ccc(N2C(N)=C(C#N)C(c3cccnc3)C3=C2CCCC3=O)cc1 (configuration not stated)	0%[9.22 µM]	17%	3%	?	i	-1%
Nc1nnnn1/N=C/C(Br)=C/c1ccccc1	2.8µM*	2.6µM*	-30%	?	?	9.2µM*
N#CCC(=O)Nc1ccc(C(=O)OCC(=O)C23CC4CC(CC(C4)C2)C3)cc1	-5%	4%	-3%	i	i	0%
CCCC12C(=O)C(C)(C(c3ccccc3)=C1c1ccccc1)C1C(=O)N(c3ccc(C)cc3)C(=O)C12 (configuration not stated)	?	?	3%	i	i	-1%
COc1nc(N)nc(NC(=O)c2cccs2)c1N=O	5.2µM*	21µM*	16µM*	i	i	18µM*
COc1ccc(N(C)S(=O)(=O)c2cccc(C(=O)Nc3ccc(N4CCOCC4)cc3)c2)cc1	?	16%	-8%	?	15µM*	-27%
COC(=O)c1ccc(/C=N\N2CCN(Cc3ccc(C)cc3)CC2)cc1	0%	3%	1%	i	8.2µM*	-5%
SMILES	SW480 rerep	MCF10A rerep	HT1080-NT tox	KB-3-1 cytotox	KB-V1 MDR tox	HT1080 IDH1KD tx
Cc1cc(C)cc(N2C(N)=NC(N)=NC2c2ccccc2F)c1 (configuration not stated)	?	4%	-7%	?	16µM*	?
COc1ccc(NC(=O)CN(C)C(C)C(=O)N2CCCCC2)cc1 (configuration not stated)	-6%	-4%	?	i	12µM*	8%
Cc1cc(C)nc(NC(=O)CSc2nccc(C)n2)n1	-11%	2%	5%	i	i	30%
CCN(C(=O)CCN1C(=O)c2ccccc2C1=O)C1CCCCC1	2%	2%	4%	i	i	6%
CC(C)(C)C1CCc2onc(C(=O)Nc3cnn(Cc4ccc(F)cc4)c3)c2C1 (configuration not stated)	?	?	-17%	i	2.6µM*	?
O=C(NCc1cccc(Cl)c1)c1cc(COc2ccc3ncccc3c2)on1	-2%	17%	-20%	12µM*	3.3µM*	-21%
CC(=O)C1=C(C)NC(SCC(=O)c2cc(Cl)ccc2Cl)=C(C#N)C1c1ccco1 (configuration not stated)	?	?	?	i	i	?
C=C(C(=O)O)c1ccc2ccccc2c1	.	.	.	i	i	.
O=C(O)c1ccc(/C=C(\c2nc3ccccc3[nH]2)c2nc3ccccc3s2)cc1	12µM*	?	?	?	i	18µM*
C[C@H](c1ccccc1)N1C[C@@H](COCc2ccccc2)Oc2cc(N3CC[C@H](N(C)C)C3)ccc2S1(=O)=O	.	.	?	i	23µM*	?
Cc1ccc(C)c(NC(=O)CSc2nc(C)cc(C)c2C#N)c1	6%	5%	10%	i	i	-6%[9.24 µM]
COC(=O)CNc1nc(-c2cccnc2)nc2ccccc12	4%	17%	-8%	i	i	-5%
